Reference: ChEMBL document CHEMBL1961873, “Compounds: GSK PKIS; Assays: Nanosyn kinase panel” (2012)

Legend:
[1] = target: Mitogen-activated protein kinase 3 (Homo sapiens) (UniProt P27361); settings: at 1 µM;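 note: values are mean percent inhibition of MAPK3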
[2] = target: SRSF protein kinase 3 (Homo sapiens) (UniProt Q9UPE1); settings: at 0.1 µM
[3] = target: SRSF protein kinase 3 (Homo sapiens) (UniProt Q9UPE1); settings: at 1 µM
[4] = target: Mitogen-activated protein kinase 14 (Homo sapiens) (UniProt Q16539); settings: at 0.1 µM
[5] = target: Mitogen-activated protein kinase 14 (Homo sapiens) (UniProt Q16539); settings: at 1 µM
[6] = target: Mitogen-activated protein kinase 11 (Homo sapiens) (UniProt Q15759); settings: at 0.1 µM
[7] = target: Mitogen-activated protein kinase 11 (Homo sapiens) (UniProt Q15759); settings: at 1 µM
[8] = target: T1, Mitogen-activated protein kinase 13 (Homo sapiens) (UniProt O15264); settings: at 0.1 µM
T1 sequence (whole entry): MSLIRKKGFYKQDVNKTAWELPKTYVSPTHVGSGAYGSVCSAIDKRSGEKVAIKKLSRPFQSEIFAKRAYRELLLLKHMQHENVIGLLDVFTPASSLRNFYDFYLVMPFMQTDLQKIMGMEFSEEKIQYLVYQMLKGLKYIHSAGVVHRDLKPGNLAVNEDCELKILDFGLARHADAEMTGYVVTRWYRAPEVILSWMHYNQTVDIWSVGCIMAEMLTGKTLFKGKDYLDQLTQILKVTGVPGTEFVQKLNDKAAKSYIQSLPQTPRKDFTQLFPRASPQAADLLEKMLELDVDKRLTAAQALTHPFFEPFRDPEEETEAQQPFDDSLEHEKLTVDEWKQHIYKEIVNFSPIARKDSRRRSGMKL

[9] = target: T1, Mitogen-activated protein kinase 13 (Homo sapiens); settings: at 1 µM
[10] = target: T2, Mitogen-activated protein kinase 12 (Homo sapiens) (UniProt P53778); settings: at 0.1 µM
T2 sequence (whole entry): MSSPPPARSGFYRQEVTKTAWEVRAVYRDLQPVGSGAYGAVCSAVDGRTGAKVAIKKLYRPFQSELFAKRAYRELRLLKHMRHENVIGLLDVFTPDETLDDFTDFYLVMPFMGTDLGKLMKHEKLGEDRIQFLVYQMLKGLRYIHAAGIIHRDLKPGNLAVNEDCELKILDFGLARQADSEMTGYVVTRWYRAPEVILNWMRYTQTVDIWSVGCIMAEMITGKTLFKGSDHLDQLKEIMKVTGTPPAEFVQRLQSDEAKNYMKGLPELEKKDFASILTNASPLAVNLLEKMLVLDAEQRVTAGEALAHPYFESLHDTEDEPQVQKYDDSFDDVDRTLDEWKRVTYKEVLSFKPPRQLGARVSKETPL

[11] = target: T2, Mitogen-activated protein kinase 12 (Homo sapiens); settings: at 1 µM
[12] = target: SRSF protein kinase 1 (Homo sapiens) (UniProt Q96SB4); settings: at 0.1 µM
[13] = target: SRSF protein kinase 1 (Homo sapiens) (UniProt Q96SB4); settings: at 1 µM
[14] = target: Phosphatidylinositol 4,5-bisphosphate 3-kinase catalytic subunit alpha isoform (Homo sapiens) (UniProt P42336); settings: at 0.1 µM
[15] = target: Phosphatidylinositol 4,5-bisphosphate 3-kinase catalytic subunit alpha isoform (Homo sapiens) (UniProt P42336); settings: at 1 µM
[16] = target: T3, Phosphatidylinositol 4,5-bisphosphate 3-kinase catalytic subunit delta isoform (Homo sapiens) (UniProt O00329); settings: at 0.1 µM
T3 sequence (whole entry): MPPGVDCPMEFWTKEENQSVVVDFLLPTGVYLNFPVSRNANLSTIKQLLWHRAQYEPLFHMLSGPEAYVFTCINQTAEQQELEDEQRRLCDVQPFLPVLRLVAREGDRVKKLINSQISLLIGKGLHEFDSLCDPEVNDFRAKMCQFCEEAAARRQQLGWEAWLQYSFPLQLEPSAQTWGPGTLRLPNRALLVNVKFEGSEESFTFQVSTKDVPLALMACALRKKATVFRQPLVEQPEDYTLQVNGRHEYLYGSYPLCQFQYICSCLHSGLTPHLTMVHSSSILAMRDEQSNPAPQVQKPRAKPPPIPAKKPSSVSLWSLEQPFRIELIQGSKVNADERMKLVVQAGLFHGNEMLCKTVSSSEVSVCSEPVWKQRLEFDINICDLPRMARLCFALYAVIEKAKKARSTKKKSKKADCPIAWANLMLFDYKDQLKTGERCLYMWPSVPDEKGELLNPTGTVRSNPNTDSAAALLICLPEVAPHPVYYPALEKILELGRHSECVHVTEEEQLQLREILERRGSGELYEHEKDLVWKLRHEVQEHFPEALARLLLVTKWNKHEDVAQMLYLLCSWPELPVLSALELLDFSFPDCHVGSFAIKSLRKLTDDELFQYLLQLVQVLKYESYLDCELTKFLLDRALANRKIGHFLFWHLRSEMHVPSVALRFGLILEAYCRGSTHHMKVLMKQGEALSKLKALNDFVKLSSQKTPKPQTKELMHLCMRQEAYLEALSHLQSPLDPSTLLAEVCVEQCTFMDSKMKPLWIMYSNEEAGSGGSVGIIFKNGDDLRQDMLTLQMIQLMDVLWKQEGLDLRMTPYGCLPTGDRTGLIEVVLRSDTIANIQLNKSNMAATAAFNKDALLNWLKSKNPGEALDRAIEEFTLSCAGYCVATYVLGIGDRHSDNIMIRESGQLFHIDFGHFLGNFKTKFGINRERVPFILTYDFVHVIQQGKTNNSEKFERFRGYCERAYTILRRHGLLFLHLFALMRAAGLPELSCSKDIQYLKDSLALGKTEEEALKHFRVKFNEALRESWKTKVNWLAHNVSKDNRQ

[17] = target: T3, Phosphatidylinositol 4,5-bisphosphate 3-kinase catalytic subunit delta isoform (Homo sapiens); settings: at 1 µM
[18] = target: Phosphatidylinositol 4-kinase beta (Homo sapiens) (UniProt Q9UBF8); settings: at 0.1 µM
[19] = target: Phosphatidylinositol 4-kinase beta (Homo sapiens) (UniProt Q9UBF8); settings: at 1 µM
[20] = target: Sphingosine kinase 1 (Homo sapiens) (UniProt Q9NYA1); settings: at 0.1 µM;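 note: mean percent inhibition of SPHK1 activity, measured within the GSK PKIS screening panel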
Sphingosine kinase 1 (Homo sapiens), sequence (Q9NYA1 whole entry): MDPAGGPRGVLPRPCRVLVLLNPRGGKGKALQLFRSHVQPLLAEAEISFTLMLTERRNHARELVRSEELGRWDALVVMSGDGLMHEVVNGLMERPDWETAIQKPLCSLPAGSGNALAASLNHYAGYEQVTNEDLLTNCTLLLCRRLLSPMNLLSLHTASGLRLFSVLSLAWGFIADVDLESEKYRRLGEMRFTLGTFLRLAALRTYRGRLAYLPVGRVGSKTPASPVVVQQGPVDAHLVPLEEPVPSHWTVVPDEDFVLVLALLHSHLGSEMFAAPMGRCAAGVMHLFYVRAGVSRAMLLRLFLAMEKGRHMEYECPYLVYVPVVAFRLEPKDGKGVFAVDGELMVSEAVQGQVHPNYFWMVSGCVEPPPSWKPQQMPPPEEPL

Mitogen-activated protein kinase 11 (Homo sapiens), sequence (Q15759 whole entry): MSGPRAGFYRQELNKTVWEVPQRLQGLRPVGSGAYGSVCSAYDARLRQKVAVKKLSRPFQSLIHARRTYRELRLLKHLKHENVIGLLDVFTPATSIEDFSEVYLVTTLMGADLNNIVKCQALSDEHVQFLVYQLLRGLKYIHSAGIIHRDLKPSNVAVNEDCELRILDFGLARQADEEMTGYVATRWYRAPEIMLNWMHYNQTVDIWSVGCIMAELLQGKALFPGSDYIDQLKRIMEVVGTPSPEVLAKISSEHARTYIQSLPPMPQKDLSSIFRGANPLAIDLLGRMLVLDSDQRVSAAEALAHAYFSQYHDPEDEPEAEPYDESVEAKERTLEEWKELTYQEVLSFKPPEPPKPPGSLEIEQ
Mitogen-activated protein kinase 3 (Homo sapiens), sequence (P27361 whole entry): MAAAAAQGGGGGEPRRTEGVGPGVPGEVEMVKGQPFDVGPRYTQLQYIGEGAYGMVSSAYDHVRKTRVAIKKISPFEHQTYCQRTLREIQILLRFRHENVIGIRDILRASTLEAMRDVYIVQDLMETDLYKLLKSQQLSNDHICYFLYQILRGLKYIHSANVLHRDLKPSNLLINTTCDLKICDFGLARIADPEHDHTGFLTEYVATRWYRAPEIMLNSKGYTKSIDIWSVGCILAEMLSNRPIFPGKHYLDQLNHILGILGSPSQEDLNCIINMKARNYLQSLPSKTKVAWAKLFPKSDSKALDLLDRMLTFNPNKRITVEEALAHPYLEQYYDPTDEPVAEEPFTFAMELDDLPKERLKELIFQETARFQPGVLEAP
Phosphatidylinositol 4,5-bisphosphate 3-kinase catalytic subunit alpha isoform (Homo sapiens), sequence (P42336 whole entry, canonical isoform): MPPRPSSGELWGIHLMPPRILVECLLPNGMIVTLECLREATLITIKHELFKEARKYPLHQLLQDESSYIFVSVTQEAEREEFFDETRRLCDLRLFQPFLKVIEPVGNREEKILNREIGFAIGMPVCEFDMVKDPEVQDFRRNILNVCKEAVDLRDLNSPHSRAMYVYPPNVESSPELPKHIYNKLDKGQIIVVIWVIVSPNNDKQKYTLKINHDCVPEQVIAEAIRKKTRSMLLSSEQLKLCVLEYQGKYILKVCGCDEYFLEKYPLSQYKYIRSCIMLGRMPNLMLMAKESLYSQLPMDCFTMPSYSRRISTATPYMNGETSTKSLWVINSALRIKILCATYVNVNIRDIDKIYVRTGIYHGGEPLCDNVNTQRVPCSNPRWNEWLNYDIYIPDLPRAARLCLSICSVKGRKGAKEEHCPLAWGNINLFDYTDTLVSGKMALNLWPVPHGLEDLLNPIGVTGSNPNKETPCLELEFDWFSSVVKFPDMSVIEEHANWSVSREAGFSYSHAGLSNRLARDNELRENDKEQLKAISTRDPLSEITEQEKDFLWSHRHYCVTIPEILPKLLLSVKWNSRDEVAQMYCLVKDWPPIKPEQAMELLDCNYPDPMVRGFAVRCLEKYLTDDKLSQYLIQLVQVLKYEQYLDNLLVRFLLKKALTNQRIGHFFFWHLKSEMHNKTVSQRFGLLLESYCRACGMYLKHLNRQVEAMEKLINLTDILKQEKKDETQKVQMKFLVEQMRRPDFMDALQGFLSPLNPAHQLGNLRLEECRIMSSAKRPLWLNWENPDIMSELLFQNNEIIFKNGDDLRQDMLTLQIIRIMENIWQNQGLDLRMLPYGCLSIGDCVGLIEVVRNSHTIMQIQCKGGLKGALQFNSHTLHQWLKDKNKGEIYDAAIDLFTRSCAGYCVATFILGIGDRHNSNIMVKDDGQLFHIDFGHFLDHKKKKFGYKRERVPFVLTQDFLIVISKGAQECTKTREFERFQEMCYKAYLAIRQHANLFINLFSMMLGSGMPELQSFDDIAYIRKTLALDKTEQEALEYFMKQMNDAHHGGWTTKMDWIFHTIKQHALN
SRSF protein kinase 1 (Homo sapiens), sequence (Q96SB4 whole entry, canonical isoform): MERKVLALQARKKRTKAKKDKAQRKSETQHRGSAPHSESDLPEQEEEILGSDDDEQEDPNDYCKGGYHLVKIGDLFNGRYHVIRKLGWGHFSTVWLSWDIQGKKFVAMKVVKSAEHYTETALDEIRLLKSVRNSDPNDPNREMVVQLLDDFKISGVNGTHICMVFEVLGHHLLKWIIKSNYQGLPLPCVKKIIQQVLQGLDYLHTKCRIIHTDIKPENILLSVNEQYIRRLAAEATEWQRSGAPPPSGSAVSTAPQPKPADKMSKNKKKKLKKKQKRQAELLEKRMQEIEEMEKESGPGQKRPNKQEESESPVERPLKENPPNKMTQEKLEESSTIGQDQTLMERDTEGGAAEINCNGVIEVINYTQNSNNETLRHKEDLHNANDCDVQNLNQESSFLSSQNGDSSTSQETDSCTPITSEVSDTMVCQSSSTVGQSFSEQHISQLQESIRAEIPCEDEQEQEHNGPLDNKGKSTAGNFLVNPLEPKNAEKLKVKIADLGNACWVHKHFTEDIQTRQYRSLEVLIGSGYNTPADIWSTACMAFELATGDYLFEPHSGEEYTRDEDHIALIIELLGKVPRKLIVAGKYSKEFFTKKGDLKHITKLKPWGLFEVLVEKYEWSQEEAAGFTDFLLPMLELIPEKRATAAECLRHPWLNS
SRSF protein kinase 3 (Homo sapiens), sequence (Q9UPE1 whole entry): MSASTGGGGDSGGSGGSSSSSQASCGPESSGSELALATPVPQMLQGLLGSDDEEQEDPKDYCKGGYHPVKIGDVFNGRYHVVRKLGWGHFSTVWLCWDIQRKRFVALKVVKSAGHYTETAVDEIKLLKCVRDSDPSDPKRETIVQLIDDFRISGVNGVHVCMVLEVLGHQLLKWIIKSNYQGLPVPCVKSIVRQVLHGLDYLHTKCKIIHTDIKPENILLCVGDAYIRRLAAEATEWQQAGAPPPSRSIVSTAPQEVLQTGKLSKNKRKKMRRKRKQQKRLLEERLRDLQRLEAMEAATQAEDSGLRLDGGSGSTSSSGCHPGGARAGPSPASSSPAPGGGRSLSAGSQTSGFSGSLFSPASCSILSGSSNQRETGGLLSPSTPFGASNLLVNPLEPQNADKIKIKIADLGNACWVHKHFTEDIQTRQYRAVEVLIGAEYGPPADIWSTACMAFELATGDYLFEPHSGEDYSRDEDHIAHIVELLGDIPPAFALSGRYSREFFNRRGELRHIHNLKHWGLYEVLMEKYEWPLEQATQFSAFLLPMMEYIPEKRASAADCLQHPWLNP
Phosphatidylinositol 4-kinase beta (Homo sapiens), sequence (Q9UBF8 2-816 limits assumed): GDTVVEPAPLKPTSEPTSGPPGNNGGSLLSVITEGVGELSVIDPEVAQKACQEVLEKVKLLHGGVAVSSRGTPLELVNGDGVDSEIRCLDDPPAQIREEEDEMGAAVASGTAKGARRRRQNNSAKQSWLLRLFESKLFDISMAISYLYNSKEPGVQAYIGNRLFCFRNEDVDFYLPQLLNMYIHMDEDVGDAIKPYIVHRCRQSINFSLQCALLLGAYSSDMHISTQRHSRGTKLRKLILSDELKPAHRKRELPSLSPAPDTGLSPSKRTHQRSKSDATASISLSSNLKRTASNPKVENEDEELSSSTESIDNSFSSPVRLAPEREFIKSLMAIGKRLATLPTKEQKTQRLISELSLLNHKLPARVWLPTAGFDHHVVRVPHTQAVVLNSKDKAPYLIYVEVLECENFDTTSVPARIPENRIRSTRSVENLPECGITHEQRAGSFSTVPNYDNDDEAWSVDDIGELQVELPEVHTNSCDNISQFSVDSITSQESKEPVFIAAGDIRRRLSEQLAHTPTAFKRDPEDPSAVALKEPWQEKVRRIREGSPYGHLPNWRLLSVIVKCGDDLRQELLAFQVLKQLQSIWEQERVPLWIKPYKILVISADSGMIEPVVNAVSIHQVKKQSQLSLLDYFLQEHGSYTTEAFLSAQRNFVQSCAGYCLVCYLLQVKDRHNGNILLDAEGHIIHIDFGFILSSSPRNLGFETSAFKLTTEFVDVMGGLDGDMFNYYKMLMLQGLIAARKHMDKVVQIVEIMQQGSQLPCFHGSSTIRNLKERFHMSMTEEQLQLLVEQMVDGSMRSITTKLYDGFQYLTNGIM
Mitogen-activated protein kinase 14 (Homo sapiens), sequence (Q16539 whole entry): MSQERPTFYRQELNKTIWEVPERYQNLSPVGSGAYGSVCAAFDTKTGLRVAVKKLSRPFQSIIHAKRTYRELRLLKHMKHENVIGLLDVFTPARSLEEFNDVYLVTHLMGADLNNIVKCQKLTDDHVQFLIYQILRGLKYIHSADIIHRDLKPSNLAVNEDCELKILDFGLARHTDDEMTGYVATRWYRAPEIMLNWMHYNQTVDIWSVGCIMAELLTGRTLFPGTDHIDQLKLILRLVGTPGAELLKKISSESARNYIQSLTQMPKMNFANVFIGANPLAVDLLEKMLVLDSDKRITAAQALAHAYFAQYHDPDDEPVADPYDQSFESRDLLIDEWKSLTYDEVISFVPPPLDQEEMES

SMILES | inhibition [1] [%] | inhibition [2] [%] | inhibition [3] [%] | inhibition [4] [%] | inhibition [5] [%] | inhibition [6] [%] | inhibition [7] [%] | inhibition [8] [%] | inhibition [9] [%] | inhibition [10] [%] | inhibition [11] [%] | inhibition [12] [%] | inhibition [13] [%] | inhibition [14] [%] | inhibition [15] [%] | inhibition [16] [%] | inhibition [17] [%] | inhibition [18] [%] | inhibition [19] [%] | inhibition [20] [%]
O=C(Nc1n[nH]c2nc(-c3ccco3)ccc12)C1CC1 | 1.35 | 0.39 | 4.26 | 1.96 | 5.5 | 1.81 | 1.59 | 1.26 | 1.37 | 5.77 | 0.97 | -1.07 | -1.33 | -1.36 | 0.99 | -0.99 | 1.03 | 3.38 | 1.68 | -0.31
Fc1ccc(-c2ncn(C3CCNCC3)c2-c2ccnc(Oc3ccc(F)c(F)c3)n2)cc1 | 6.51 | -3.83 | -1.43 |  |  |  |  |  |  |  |  | -3.26 | -1.49 | 3.43 | 3.41 | 1.7 | 3.53 | -1.47 | 1.86 | 1.28
CN(C)c1ccc2c(c1)/C(=C/Nc1ccc(S(N)(=O)=O)cc1)C(=O)N2 | 2.21 | -1.98 | -1.04 | 1.18 | 2.39 | 1.4 | 0.72 | 6.36 | 1.98 | 2.6 | 1.82 | -1.68 | -2.04 | 0.45 | 4.82 | 0.7 | 4.54 | -6.01 | 3.23 | 3.41
COc1cccc(/C=N/Nc2ncnc3c2cnn3-c2cccc(OC)c2)c1 | 2.47 | -1.31 | -0.75 | 5.18 | 5.34 | 2.68 | 2.6 | 4 | 4.61 | 3.43 | 4.21 | -3.08 | -2.5 | 4.36 | 1.65 | 0.9 | 1.58 | 3.72 | 2.27 | 2.07
Fc1ccc(-c2ncn(CCCN3CCOCC3)c2-c2ccncc2)cc1 | 1.77 | -0.25 | -0.76 | 7.39 | 48 | 3.21 | 8.94 | 0.12 | -0.39 | 0.95 | 0.4 | 0.27 | -5.35 | -0.43 | 0.51 | 1.59 | 2.95 | -1.68 | -0.65 | 1.13
COc1cc(Nc2ncc(-c3ccccc3)o2)cc(OC)c1OC | 1.29 | -0.22 | 0.18 | -3.46 | -4.25 | 1.4 | 0.04 | -0.94 | -1.63 | -1.8 | -1.06 | 2.19 | 1 | 0.99 | 2.57 | 2.6 | 11.4 | 11.5 | 7.23 | 1.38
